Assay results published in ChEMBL document CHEMBL1157539, “Thousands of chemical starting points for antimalarial lead identification” (Nature, 2010).
In all, about 13,000 compounds were measured (“IFI”: median about 4, highest 2% from about 17 on). The sample as a whole holds a higher share of the highest values than the screen did.

Assay: GSK_TCMDC: Inhibition Frequency Index (IFI). The number of non-kinase HTS assays where a compound showed > 50 % inhibition, expressed as a percentage of the number of such assays in which the compound was tested
Assay type: functional

SMILES	IFI [%]
Clc1ccc(OCc2ccccc2)c(Cc2ccc(-c3nc4cnccc4[nH]3)o2)c1	12.2
CCN(CC)CCCC(C)N/C(=N\c1ccccc1Br)Nc1ccc(C#N)cc1O (stereo not drawn)	0
O=C(Nc1ccc(-c2cccc(-c3nc4cc(C(F)(F)F)ccc4[nH]3)c2)cc1)c1ccncc1	6.42
CCN(CC)/C(=N\CCCCCC/N=C(\NC(=N)c1ccc(Cl)cc1)N(CC)CC)NC(=N)c1ccc(Cl)cc1	12.2
Cc1cc(N2CC=CCC2)nc(NC(=N)Nc2ccc(Cl)cc2)n1	4.29
CCOC(=O)c1cc2c(CCN3C(=O)c4ccccc4C3=O)cn(C)c2cc1-c1ccncc1	30.4
N#Cc1cc(C(=O)c2cc(Br)ccc2O)cn(C2CCCCC2)c1=O	2.78
Nc1nc(N)c2cc(C(F)(F)F)ccc2n1	1.65
CC(C)(C)NS(=O)(=O)c1cc(C(=O)N2CCC(CCN3CCC(C(=O)c4ccc(F)cc4)CC3)(c3cccc(F)c3)CC2)c(Cl)cc1F	3.55
COc1ccc(CNC(=O)c2cnc3c(O)cccc3c2Nc2cccc(NC(=O)c3ccc(Cl)c(Cl)c3)c2)cc1	7.81
C[C@H](Cc1ccc(C[C@@H](C)NCC(O)c2cc(Cl)c(N)c(Cl)c2)cc1)NCC(O)c1cc(Cl)c(N)c(Cl)c1 (stereo partly drawn)	9.35
CCCCc1cc(O)c2c(c1)OC(C)(C)C=C2C1=CCN(Cc2ccccc2)CC1	1.43
CC1(CCc2ccccc2)N=C(N)N=C(N)C1c1ccc(Cl)c(Cl)c1 (stereo not drawn)	2.94
CC(Cc1ccc(OCCN2CCN(c3ccc(Cl)cc3)CC2)cc1)NCC(O)c1cccc(C(F)(F)F)c1 (stereo not drawn)	18.1
Nc1nc(N)c2c(ccc3c2ccn3Cc2ccc3c(c2)OCO3)n1	6.67
NC(=O)COc1c(C2CCN(CCCCNC(=O)c3ccc(-c4ccc(Cl)cc4)c(O)c3)CC2)ccc2c1CCCC2	13.8
CCCc1cc(C(C)=O)ccc1OCCCON1C(=N)N=C(N)NC1(C)C	3.68
CCOc1ccccc1N1CCN(CCCNC(=O)/C(=C/C=C/c2cc3cc(Cl)c(Cl)cc3[nH]2)OC)CC1	10.8
O=C(Nc1ccc([N+](=O)[O-])cc1Cl)c1cc2ccccc2cc1O	12.8
c1ccc2cc(CNCCCN3CCN(CCCNCc4ccc5ccccc5c4)CC3)ccc2c1	11.7
COC(=O)c1ccc(-c2ccc(-c3cccnc3)cc2C)cc1	21.7
O=C(Nc1ccc(Cl)cc1C(=O)Nc1cccc(F)c1)c1ccc([N+](=O)[O-])cc1	1.43
CC(C)COc1ccc(Cl)cc1Cc1ccc(-c2nc3cnc4ccccc4c3[nH]2)o1	7.23
NC1=NC2(CCCCC2)N(OCCCCCCCCNc2nc(N)nc(N)n2)C(N)=N1	1.44
OC(CNc1ccnc(Nc2cccc(Cl)c2)n1)c1ccccc1C(F)(F)F (stereo not drawn)	20.4
CN(C)c1c(CNCCCCCCNCc2ccc3ccccc3c2N(C)C)ccc2ccccc12	15.7

SMILES	IFI [%]
COc1ccc2[nH]c(C(=O)Nc3ccc4[nH]c(-c5ccccc5)nc4c3)cc2c1	7.69
CCCCCCCCNCc1c(O)ccc2ccccc12	7.69
COc1ccc(CCN(C)CCCCc2ccc(NC(=O)c3cccc4c(=O)c5cc(F)ccc5sc34)cc2)cc1OC	10
Cc1ccccc1C1CCN(C2CCC(NC(=O)/C=C/c3ccc4c(c3)OC(F)(F)O4)CC2)CC1 (stereo not drawn)	17.2
COc1ccc2c(NN=Cc3ccc(Cl)cc3)ccnc2c1	2.26
CC(C)(C)CCN1CCC(NC(=O)c2ccc(-c3cccc(C(F)(F)F)c3)s2)CC1	15.8
c1ccc(CCNc2ncnc3c2[nH]c2ccccc23)cc1	23.9
c1ccc2oc(-c3cc4ccncc4cc3OC3CCNCC3)cc2c1	8.77
Cc1cc(Nc2ccc(O)cc2)nc2cc(O)ccc12	3.85
Cc1nc(-c2cccc(Nc3nccc(NCC(O)c4ccccc4C)n3)c2)cs1 (stereo not drawn)	13.6
CN(C)/C(=N/C(=N)NCc1ccc(Cl)c(Cl)c1)NCCCCCCN/C(=N\C(=N)NCc1ccc(Cl)c(Cl)c1)N(C)C	11.8
CN1CCN(c2ccc3[nH]c(-c4ccc(Cc5cc(Cl)ccc5OCc5ccccc5)o4)nc3c2)CC1	24.7
Nc1cc(/C=C/c2ccc([N+](=O)[O-])o2)nc2ccccc12	16.7
COc1ccc(S(=O)(=O)Nc2ccc(C(=O)NCc3ccccc3C(F)(F)F)cc2)cc1N1CCN(CC2CC2)CC1	19.4
Cn1cc(-c2ccnc3[nH]c(-c4cccc(CNC5CCC(O)CC5)c4)cc23)cn1 (stereo not drawn)	8.11
CCCCNCc1ccc(-c2nc(CN(CCCn3ccnc3)C(=O)C3COc4ccccc4O3)cs2)cc1 (stereo not drawn)	4.93
C[C@H](Cc1ccc(OCCCCOc2ccc(C[C@@H](C)NC[C@H](O)c3cccc(Cl)c3)cc2)cc1)NC[C@H](O)c1cccc(Cl)c1	11.6
Cc1cc(N2CCCC2)nc(Nc2ccc(NC(=O)COc3ccccc3)cc2)n1	22.2
O=C(Nc1cc(C(F)(F)F)cc(C(F)(F)F)c1)Nc1ccc(Cl)c(Cl)c1	19.1
Cc1nc(-c2ccc(-c3ccc(NC(=O)c4coc5ccc(N6CC(C)N(C)C(C)C6)cc45)cc3)c(C)c2)no1 (stereo not drawn)	4.08
O=C(c1cccc(Br)c1)N1CCN(c2ccc([N+](=O)[O-])c(NC3CC3)c2)CC1	4.2
Cc1[nH]cnc1CSCCN/C(=N\C#N)NCCCCCCCCN/C(=N/C#N)NCCSCc1nc[nH]c1C	1.49
COc1ccc(NS(=O)(=O)c2ccc(C(=O)Nc3ccc(C(F)(F)F)cc3)cc2)cc1N1CCN(CC2CC2)CC1	2.1
O=C1c2cc(I)ccc2SC1c1ccccc1 (stereo not drawn)	1.43
Cc1cc(-c2cccc(CNC3CCN(C)CC3)c2)ccc1S(=O)(=O)NC1CCC1	7.48
CN1CCN(CCNc2c3ccccc3nc3c2ccc2ccccc23)CC1	6.99

SMILES	IFI [%]
Cc1cccc2nc(-c3ccc(-c4cccc(CNCCN5CCNCC5)c4)cc3)[nH]c12	6.93
Cc1ccc(/C=C/C(=O)NC2CCC(N3CCC(c4ccccc4C)CC3)CC2)cc1F (stereo not drawn)	13.3
CC(C)C(=O)NC(c1ccc(N(C)C)cc1)c1cc(Cl)c2cccnc2c1O (stereo not drawn)	5.38
COc1cc2nc(N3CCC(CNC(=O)c4ccc(-c5ccc(C#N)cc5C)cc4)CC3)nc(N)c2cc1OC	6.31
O=[N+]([O-])c1ccc2nccnc2c1	1.44
COc1ccccc1/C=C/C(=O)NC1CCC(CCN2CCc3ccc(-c4cc(C)no4)cc3CC2)CC1 (stereo not drawn)	3.88
N#Cc1cc(C(=O)c2cc(Br)ccc2O)cn(-c2cc(Cl)cc(Cl)c2)c1=O	20.6
O=[N+]([O-])c1ccc2nc(Nc3ccc(Cl)c(Cl)c3)c(Nc3ccc(Cl)c(Cl)c3)nc2c1	2.86
O=C(Nc1cccc(F)c1)N[C@H]1CCN(CCCCCNC(=O)C2CC2c2ccc(Cl)c(Cl)c2)C1 (stereo partly drawn)	19.4
Cc1cc(=O)c(-c2ccc(Oc3cccc(OC(F)(F)F)c3)cc2)c(C)[nH]1	3.76
CC(C)COc1ccc(Cl)cc1Cc1nc(-c2nc3ccc(CN4CCCCC4)cc3[nH]2)co1	18.3
CCc1cc(COc2ccc(CNCCC(C)C)cc2I)c(OCc2ccccc2)c(COc2ccc(CNCCC(C)C)cc2I)c1	14.3
CC1(C)N=C(NC(=O)Nc2ccc([N+](=O)[O-])cc2)N=C(N)N1OCc1cccc2ccccc12	1.46
COc1ccc(CNC2Cc3ccccc3C2)cc1-c1ccc(S(=O)(=O)NCc2ccccc2)s1	12.3
CCN(CC)CCOc1ccc(C(O)(C#CC(O)(c2ccc(OCCN(CC)CC)cc2)c2ccc([N+](=O)[O-])cc2)c2ccc([N+](=O)[O-])cc2)cc1 (stereo not drawn)	5.84
Cc1cc(NCCc2ccccc2)nc(NC(=N)Nc2cccc([N+](=O)[O-])c2)n1	6.21
Nc1nccc2ccc(-c3cccc(OCc4ccccc4)c3)cc12	19.8
CC(C)(C)c1cc([N+](=O)[O-])cc(C(=O)Nc2ccccc2C(F)(F)F)c1O	22.7
OC(c1cc(C(F)(F)F)nc2c(F)cccc12)C1CCCCN1 (stereo not drawn)	0
COc1ccc(Cl)cc1C(=O)Nc1ccc(-c2nc3ccccc3[nH]2)cc1	6.52
c1ccc(Oc2ccc(Nc3ccnc(Nc4ccc(CN5CCOCC5)cc4)n3)cc2)cc1	20.2
CCN(CC)CCOc1ccc(N(Cc2ccc(C(C)(C)C)cc2)C(=O)c2ccc(Cc3ccccc3)cc2)cc1OC	5.84
O=C(Nc1ccc(N2CCC(Nc3ccccn3)CC2)cc1)c1cnc(Cl)c(Cl)c1	17.4
CCOc1ccc2ccccc2c1CNCCCCCCNCc1c(OCC)ccc2ccccc12	13
Nc1nccc2ccc(-c3ccc(Oc4ccccc4)cc3)cc12	20.7
O=C(NCCc1ccccc1)N(Cc1ccc(-c2cccc(CN3CCNCC3)c2)cc1)C1CCN(Cc2ccccc2)CC1	6.67

SMILES	IFI [%]
Cc1ccc2[nH]c(-c3ccccc3)cc(=NN=Cc3cccnc3)c2c1	1.52
COc1ccc(CNC(=O)Nc2cc3cc(-c4ccc(CN5CCCC5)cc4)ccc3n3c(C)nnc23)cc1	13.5
CCN(CC)Cc1cccc(-c2cc3c(-c4ccc(C(=O)O)c(C(C)C)c4)ccnc3[nH]2)c1OC	0
Fc1ccc2c(NN=Cc3ccc(Cl)cc3)ccnc2c1	0.74
O=S(=O)(NCCN1CCCC1)c1ccc(-c2cccc(CNCc3ccsc3)c2)s1	6.9
Cc1cc(N[C@@H](Cc2ccccc2)C(=O)Nc2ccccc2)nc(NCC2CCCCC2)n1	11.6
CC(C)N1CCN(C(CN2CCN(CCCOc3cccc(-c4ccccc4)c3)CC2)c2ccc(F)cc2)CC1 (stereo not drawn)	16
O=C(NCC1CCC(CNCCc2ccccc2)CC1)Nc1ccc(Cl)c(Cl)c1 (stereo not drawn)	0.72
O=S(=O)(Nc1cccc(CCN2CCC(N3CCCCC3)CC2)c1)c1cccc2ccccc12	8.06
Cc1ccc2c(=O)cc(CCc3cccc(F)c3F)n(CC(=O)N(Cc3ccc(-c4ccc(C(F)(F)F)cc4)cc3)C3CCN(C)CC3)c2n1	8.51
Cc1cccc2nc(-c3cccc(-c4cccc(NC(=O)c5csnn5)c4)c3)[nH]c12	2.7
COc1cc2nc(SCCCC#N)n(C3CCCCCC3)c(=N)c2cc1OC	3.6
CN(c1ccccc1)S(=O)(=O)c1cccc(NC(=O)c2ccc(-n3ccnc3)c([N+](=O)[O-])c2)c1	17.2
O=C(Nc1ccc(Cl)cc1)c1ccc(CN2CCCN(Cc3cccc(Cl)c3)CC2)cc1	8.66
CC(C)C[C@H](NC(=O)c1cc2ccccc2s1)C(=O)N[C@H]1CCN(Cc2ccc(I)c(OC3CCN(C)C3)c2)C1 (stereo partly drawn)	16.7
Cc1nn(-c2cccc(C(F)(F)F)c2)c2sc(C(=O)NC3CCN(C(C)C)CC3)cc12	10
CN(C)c1ccc(CN2CCC(NC(=O)c3ccc(-c4cccc(Cl)c4)s3)CC2)cc1	17.9
C[C@H]1CN(Cc2cccc(-c3cc(CNC(=O)c4cccc(C(=O)c5ccc(Cl)c(Cl)c5)c4)ccc3F)c2)CCN1	18.6
CCOc1c(CNCCCCCCNCc2ccc3ccccc3c2OCC)ccc2ccccc12	22
CN1CCN(CC2(Nc3nccc(NCCc4cn(C)c5ccccc45)n3)CCCCC2)CC1	14.3
Cc1ccc(NC(=O)Nc2ccc(Cl)cc2)cc1-c1ccc(C(=O)Nc2ccncc2)cc1	21.1
Cc1c(C)c2c(c(C)c1O)CC[C@](C)(C(=O)N1CCC(CCN3CCC(c4c[nH]c5ccccc45)CC3)CC1)O2	5.88
Cc1cc(N)c2cc(NC(=O)c3ccc4ccccc4c3)ccc2n1	6.08
CCCCc1ccc2ncc(C(=O)OCC)c(O)c2c1	0.78
Cc1cccc2nc(-c3ccc(-c4ccc(CN5CC(C)OC(C)C5)cc4)cc3)[nH]c12 (stereo not drawn)	6.94
